# High-throughput results from PubChem.
# Wnt bcat act – Wnt/beta-catenin pathway activators, primary screen, cell-based, plate reader, single point; AID 743398, 2014; Wnt/beta-catenin reporter cell assay, activator; activation, % at 9.35 µM; 1.2% of 300,000 active; in the data active = activation above about 30%, passing the limit was not always enough; inconclusive = no clear call, values can overlap the other calls;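 also: 0% = neutral control wells and 100% = positive control wells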
# Env fusion inh – inhibitors of HIV-1 Env-driven cell-cell fusion, primary screen, HeLa-JRFL effector, CEM21 target cells, luciferase; inhibition, % at 12.3 µM; 1.1% of 360,000 active;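 active = mean replicate inhibition score of at least 50 and every replicate individually at or above 50; inconclusive = only one of the two criteria met; inactive = mean below 50 and not all replicates reaching 50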;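 also: 0% = plate neutral controls and 100% = maraviroc near 300 nM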
# GSIS activator – GLuc luminescence reporter in INS-1E cells, primary screen for activators of glucose-dependent secretion of insulin. INS-1E GLuc reporter insulin secretion, 2-3 h. 0.61% of 370,000 active. AID 743287, 2014. activation, % at 16.6 µM;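 active = lowest replicate activation of at least 40%, so every replicate reaches that level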;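 also: 0% = median of neutral control wells and 100% = median of IBMX positive control wells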
# F508del corr – F508del CFTR correction, initial screen, CFBE line, single point; CFBE cells, YFP halide quenching; stimulated with forskolin plus potentiator P3; % fluorescence drop versus neutral controls; 0.36% of 350,000 active; activity (quench increase), % at 7.58 µM; AID 720511, 2013;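 active = mean added fluorescence quench of at least 8% versus neutral control, with both replicates also reaching 8%; inconclusive = only one of the mean or replicate conditions met; inactive = mean below 8% and not both replicates reaching 8%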;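 also: cells transiently co-express mutant CFTR-F508del with the halide-sensitive YFP; corrector assay measuring rescue of mutant channel to the surface after 24 h compound exposure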
# MITF TRPM1 HTS – activators of MITF-driven TRPM1 promoter reporter, primary screen, cell-based, SK-MEL-5, luciferase, single point; SK-MEL-5 TRPM1-promoter luciferase, 24 h; % of positive control, neutral wells = 0; activation, % at 12.5 µM; 0.75% of 300,000 active;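 active = mean activation of at least 80% with every replicate also reaching 80%; inconclusive = mean reaches 80% but some replicate falls short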;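 also: 0% = neutral control wells and 100% = parthenolide positive control wells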
# An asterisk follows results filed as active; ? = inconclusive; nt = no result given; [ ] = remark or other dose. An excerpt weighted towards active compounds, which were near 2.7% of everything screened.
SMILES,Wnt bcat act,Env fusion inh,GSIS activator,F508del corr,MITF TRPM1 HTS
O=C(OCCc1ccccc1)c1cc(O)c(O)c(O)c1,51*,-281,-39,3,42
C[C@H]1CN=C(N(C)C)N1CC1CCCCC1,-2,-5,10,2,-3
COc1ccc(-c2nc3c4ccccc4[nH]c(=O)n3n2)cc1,59*,-128,nt,nt,nt
CC[C@]1(C(=O)OC)[C@H]2C(=O)N(Cc3ccccc3)C(=O)[C@H]2[C@H]2CN=C(SCC(=O)c3ccccc3)N21,1,72*,9,1,-4
Cc1ccc(Nc2nc(Cl)nc(NC(C)(C)C)n2)cc1,10,-22,-13,2,100*
CCc1ccc(OCC(=O)O/N=C(\N)c2ccccn2)cc1,48*,-68,1,1,nt
O=C(c1ccncc1)N1CC(=O)N2[C@H](CO)[C@H](c3ccc(/C=C/c4ccccc4)cc3)[C@@H]2C1,nt,nt,5,2,nt
CN1CCc2c(sc(NC(=O)c3ccc([N+](=O)[O-])o3)c2C(N)=O)C1,-1,72*,-4,2,-85
COc1ccc2c3c([nH]c2c1)[C@@H](CO)N(C(=O)NC(C)C)CC31CN(Cc2ccccc2)C1,nt,nt,-10,3,nt
COCC(=O)Nc1ccc2c(c1)C(=O)N(C)C[C@@H](OC)[C@H](C)CN(C(=O)c1cnccn1)[C@@H](C)CO2,nt,nt,3,1,nt
CN(CC(=O)Nc1ccc(F)cc1)C(=O)CSc1nnc(Cc2ccccc2)o1,63*,8,0,-1,-12
COc1ccc2c3c([nH]c2c1)[C@H](CO)N(C(=O)Nc1ccc(F)cc1)CC31CN(C(=O)Cc2ccccc2)C1,nt,nt,-14,nt,nt
C=CCn1c(SCC(N)=O)nc2scc(-c3ccc(C)o3)c2c1=O,48*,-42,2,2,26
C[C@H]1CN([C@@H](C)CO)C(=O)Cc2cc(NS(=O)(=O)c3ccc(Cl)cc3)ccc2O[C@@H]1CN(C)Cc1ccc(Oc2ccccc2)cc1,nt,5[16.7 µM],-13,0,nt
C/C(=N/OCc1ccc(Br)cc1)c1ccccn1,18,-131,1,4,117*
N#CC1=C(N)N2C(=C(C#N)C1c1cccc(Br)c1)Nc1ccccc12 (stereo not given),-34,65*,-7,7,-46
CC[C@H]1CC=CC[C@H](C)Oc2ccccc2C(=O)N(C)[C@H](C(C)C)C(=O)N1 (mixture of isomers),nt,nt,-11,nt,nt
CC[N+](CC)(CC)CC(=O)Nc1ccc(SC(F)F)cc1,-1,3,11,-4,-7
COc1cc(C(=O)NCCOc2ccccc2C)c(Br)c(OC)c1OC,-5,6,-10,1,6
CCCN1C[C@H](C)[C@H](OC)CN(C)C(=O)c2ccc(NC(=O)c3cccc(F)c3)cc2OC[C@@H]1C,nt,nt,1,-1,nt
Cc1ccnc(NC(=O)CCNC(=O)c2ccc(Br)cc2)c1,3,57*,nt,-3,nt
CC1(C)CC(=O)C2=C(C1)Nc1ccccc1NC2c1ccc(F)cc1 (stereo not given),1,0,-3,-1,-2
CCCCCNC(=O)C(c1ccc(OC)cc1)n1c(=O)c(-c2cc3ccccc3[nH]2)nc2ccccc21 (stereo not given),-2,26,-5,1,nt
COc1cc2ccccc2cc1C(=O)Nc1ccccc1Cl,45*,-112,-18,1,36
CCNc1nc(NC(C)(C)C)nc(N(CC)n2cnnc2)n1,-1,5,nt,nt,8
SMILES,Wnt bcat act,Env fusion inh,GSIS activator,F508del corr,MITF TRPM1 HTS
COc1ccccc1-c1nnc(-c2ccc(C)cc2)o1,-1,-108,-2,-2,nt
O=C(C[C@H]1C[C@@H]2c3cc(NC(=O)c4ccc5c(c4)OCO5)ccc3O[C@@H]2[C@@H](CO)O1)NCc1ccccn1,nt,12[16.7 µM],-3,2,nt
COc1ccc(NC(=O)N2CCCCN3[C@H](CO)[C@@H](c4ccc(C#Cc5ccccn5)cc4)[C@H]3C2)cc1,nt,nt,-8,nt,nt
CN1CCN(C(=O)C[C@@H]2C=C[C@@H](NC(=O)Nc3ccccc3F)[C@@H](CO)O2)CC1,nt,-14[16.7 µM],0,2,nt
N/C(=N\OC(=O)CCC1CCCC1)c1ccccn1,52*,-32,-5,nt,33
COC(=O)C1=C(C)N(Cc2ccco2)C(=O)/C1=C\c1ccc(N(C)C)cc1,nt,-95,57*,nt,13
Cc1ccc(F)cc1S(=O)(=O)N[C@H]1CCN(Cc2ccc(OC(C)C)cc2)C1,nt,-8[16.7 µM],nt,4,nt
CO[C@H]1CN(C)C(=O)c2cc(NS(C)(=O)=O)ccc2OC[C@@H](C)N(Cc2cccnc2)C[C@H]1C,nt,nt,-7,1,nt
Cc1cc(C(=O)Nc2ccc3c(c2)OCO3)no1,22,-22,-4,2,106*
CCOC1=C2[C@@H](CN(S(=O)(=O)c3ccc(C)cc3)[C@H]2c2ccc(Cl)cc2)[C@H]2C(=O)N(c3ccccc3)C(=O)[C@H]2C1,-2,-90,1,11*,nt
CCN(CC)c1nc(Nc2ccccc2)nc(Oc2ccc(=O)[nH]n2)n1,nt,91*,8,nt,-3
CCN1C(=O)[C@H]2[C@@H](c3ccc(-c4ccc(Cl)c(Cl)c4)c(OC)c3)N[C@@](C)(C(=O)OC)[C@H]2C1=O,-4,30,-15,-1,-6
COc1ccccc1-c1ccc([C@H]2[C@@H](CO)N3CCCCN(C(=O)NC4CCCC4)C[C@@H]23)cc1,nt,nt,-24,-1,nt
COC(=O)c1ccc(COc2ccc(C)cc2[N+](=O)[O-])o1,36*,8,4,-1,nt
COC(=O)C1=C(C)N(Cc2ccco2)C(=O)/C1=C\c1ccc([N+](=O)[O-])cc1,-2,?,-32,-1,-11
c1ccc(-c2cc3c(ccc4nonc43)nn2)cc1,0,-34,nt,nt,8
O=C(NC1CCCCC1)C(c1ccc(Cl)cc1)N(C(=O)c1cnccn1)c1ccc2c(c1)OCO2 (stereo not given),-1,83*,nt,nt,-10
Fc1cccc2sc(N3CCCC3)nc12,14,-9,15,1,86*
Cc1noc(C)c1NC(=O)Nc1ccc2c(c1)CC(=O)N([C@@H](C)CO)C[C@@H](C)[C@H](CN(C)Cc1ccc(Cl)c(Cl)c1)O2,nt,nt,-14,-2,nt
C(=N\Nc1nc(-c2ccccc2)cs1)/c1cccs1,56*,-211,nt,nt,51
Cc1nc(C(=O)Nc2ccccc2)sc1C(=O)Nc1ccccc1,1,-2,-12,2,86*
O=C(NC(Cc1ccccc1)C(=O)N1CCN(S(=O)(=O)c2ccccc2F)CC1)c1ccccc1 (stereo not given),-1,nt,27,8.7*,-2
CN(C(=O)c1ccc(Oc2ccc([N+](=O)[O-])cc2)cc1)C1CCCCC1,1,59*,-37,3,-7
CC(=O)NC(c1ccc2ccccc2c1)c1ccc2cccnc2c1O (stereo not given),0,-15,4,13*,nt
O=C1CC(c2ccco2)CC2=C1C=Nc1ccccc1N2 (stereo not given),45*,-2,nt,nt,-4
CC(=O)N(C)C[C@@H]1Oc2c(NC(=O)NC(C)C)cccc2C(=O)N(C)C[C@H]1C,nt,nt,3,nt,nt
Cc1cccc(C)c1OCCn1nnc2ccccc21,0,-2,1,3,4
Cn1c(NCc2cc(Br)ccc2O)nc2ccccc21,13,16,-26,nt,nt
Cc1cc(NS(=O)(=O)c2ccc(NC(=O)C(C)Oc3ccccc3Cl)cc2)no1 (stereo not given),-3,nt,59*,3,10
CN1C(=O)c2cc(NC(=O)c3cccs3)ccc2OC[C@@H]2O[C@@H](CC(=O)N3CCOCC3)CC[C@@H]21,nt,3[16.7 µM],2,1,nt
